Experimental findings from PubChem BioAssay (EPA / NIEHS) are described below.

Molecules are shown by their SMILES. Inconclusive results are not listed. Calls of active or inactive are those of the source. How the source made its calls: active means hit-call score of the fitted dose curve at least 0.9, where 1 is the maximum; inconclusive means response in the unintended direction; inactive means score below 0.9.

A short description of assay [1]: TOX21_p53_BLA_p2_viability: Viability Assessment in the Tox21 HCT-116 p53 Agonism Beta-lactamase Assay, Phase 2 (AID 2283591).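 Further: actives lower the ATP signal meaning cytotoxicity.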 Put shortly:
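Cytotoxicity readout: CellTiter-Glo ATP luminescence, 30 min at room temperature, after the beta-lactamase read. Cells were HCT116 exposed 16 h at 37C to compounds pin-transferred at 217-fold dilution from DMSO stocks.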

Assay [2] concerns the target Cellular tumor antigen p53 (Homo sapiens) (UniProt P04637). The experiment in a line: TOX21_p53_BLA_p2_ratio: Tox21 HCT-116 p53 Agonism Beta-lactamase Assay, Ratio, Phase 2 (AID 2283592). Put shortly:
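An inducible beta-lactamase reporter in HCT116 cells signals p53 pathway activation. After 16 h chemical exposure at 37C, cells load CCF4-AM substrate for 2 h at room temperature; activity is the cleaved/uncleaved emission ratio relative to DMSO.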

Assay [3] is described as follows: TOX21_p53_BLA_p3_viability: Viability Assessment in the Tox21 HCT-116 p53 Agonism Beta-lactamase Assay, Phase 3 (AID 2283593).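 Further: cells exposed to compound for 16 h before reading.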 The method, boiled down:
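Cellular ATP was quantified by CellTiter-Glo luminescence, read after 30 min at room temperature. Beforehand, HCT116 cells (4000/well) received compound 5 h post-seeding, 217-fold diluted from DMSO, then incubated 16 h at 37C.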

The target in assay [4] is Cellular tumor antigen p53 (Homo sapiens) (UniProt P04637). The experiment in a line: TOX21_p53_BLA_p3_ratio: Tox21 HCT-116 p53 Agonism Beta-lactamase Assay, Ratio, Phase 3 (AID 2283596). The method, boiled down:
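HCT116 p53-bla cells (4000/well) given compound in DMSO (217-fold dilution) after 5 h, incubated 16 h at 37C. CCF4-AM substrate 2 h at room temperature; 460/530 nm emission ratio, gain fitted against DMSO.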

A short description of assay [5]: TOX21_p53_BLA_p4_viability: Viability Assessment in the Tox21 HCT-116 p53 Agonism Beta-lactamase Assay, Phase 4 (AID 2283597).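 Further: hits lower the luminescence signal meaning cytotoxicity.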 The method, boiled down:
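Compound exposure of HCT116 cells lasts 16 h at 37C, 5% CO2, with DMSO stocks diluted 217-fold. Cellular ATP is then quantified by CellTiter-Glo luminescence after 30 min at room temperature.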

Assay [6] deals with Cellular tumor antigen p53 (Homo sapiens) (UniProt P04637). The experiment in a line: TOX21_p53_BLA_p5_ratio: Tox21 HCT-116 p53 Agonism Beta-lactamase Assay, Ratio, Phase 5 (AID 2283599). The method, boiled down: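 Beta-lactamase reporter ratio (blue 460 nm over green 530 nm, 405 nm excitation) after 2 h CCF4-AM loading, in HCT-116 cells exposed 16 h at 37 C to compounds pinned at 217-fold dilution. Increases relative to DMSO baseline scored.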

Assay [7] is described as follows: TOX21_p53_BLA_p5_viability: Viability Assessment in the Tox21 HCT-116 p53 Agonism Beta-lactamase Assay, Phase 5 (AID 2283600). Put shortly: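 Counter-readout for cytotoxicity: ATP-dependent luminescence from CellTiter-Glo, read in the beta-lactamase wells after 30 min at RT, following a 16 h compound exposure at 37C.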
The target in assay [8] is Cellular tumor antigen p53 (Homo sapiens) (UniProt P04637). The assay is described as follows: TOX21_p53_BLA_p4_ratio: Tox21 HCT-116 p53 Agonism Beta-lactamase Assay, Ratio, Phase 4 (AID 2283601). The method, boiled down: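 Signal is the blue/green (460nm/530nm) ratio of cleaved versus uncleaved CCF4-AM substrate, read after 2 h substrate loading. Cells were HCT116 carrying the p53-responsive beta-lactamase reporter, dosed 16 h at 37C, 5% CO2; CellTiter-Glo measured in parallel.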

Chain of Cellular tumor antigen p53 (Homo sapiens) (P04637 whole entry, looked up): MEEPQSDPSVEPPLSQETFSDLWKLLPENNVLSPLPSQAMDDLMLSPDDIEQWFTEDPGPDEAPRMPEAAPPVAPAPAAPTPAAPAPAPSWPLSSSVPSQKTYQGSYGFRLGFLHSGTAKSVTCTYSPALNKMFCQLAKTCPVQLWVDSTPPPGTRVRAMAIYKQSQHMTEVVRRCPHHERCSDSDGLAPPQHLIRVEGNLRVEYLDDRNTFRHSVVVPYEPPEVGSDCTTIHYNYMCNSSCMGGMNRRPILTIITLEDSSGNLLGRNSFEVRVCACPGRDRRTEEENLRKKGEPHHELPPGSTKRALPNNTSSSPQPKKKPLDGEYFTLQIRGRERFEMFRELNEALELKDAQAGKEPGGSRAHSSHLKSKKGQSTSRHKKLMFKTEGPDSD

Consider `O=C(O)c1ccccn1`, for which the outcome in assay [1], in assay [2], in assay [3], in assay [4], in assay [5] and in assay [6] was inactive. For the same compound, the outcome in assay [7] and in assay [8] was inactive.
For `O=[N+]([O-])c1cc(I)c(O)c(I)c1`, the AC50 (usually the concentration at which the activity in the assay is half-maximal) was 7.77 µM (active) in assay [1]; 17.7 µM (active) in assay [2]; 5.69 µM (active) in assay [3]; 2.65 µM (active) in assay [4]; 11.3 µM (active) in assay [5]; 24.2 µM (active) in assay [6]. Moreover, the results for the AC50 in assay [7] and in assay [8] were 11 µM (active) and 18 µM (active), respectively.
Take `C[C@@H]1CC[C@H]2[C@@H](C)C(=O)O[C@@H]3O[C@@]4(C)CC[C@@H]1[C@]32OO4`: the outcome in assay [1], in assay [2], in assay [3], in assay [4], in assay [5] and in assay [6] was inactive. The call in assay [7] and in assay [8] was inactive.
On to `CN`, for which the call in assay [1], in assay [2], in assay [3], in assay [4], in assay [5] and in assay [6] was inactive. For the same compound, the compound was classed as inactive in assay [7] and in assay [8].
In the case of `BrCC(Br)C1CCC(Br)C(Br)C1` (stereo not given), the call in assay [1], in assay [2], in assay [3], in assay [4], in assay [5] and in assay [6] was inactive. The compound was classed as inactive in assay [7] and in assay [8].
Consider `Clc1ccc(CCC(Cn2ccnc2)Sc2c(Cl)cccc2Cl)cc1` (stereo not given), for which the compound was classed as inactive in assay [1], in assay [2], in assay [3], in assay [5], in assay [6] and in assay [7]. For the same compound, the result in assay [8] was inactive. The AC50 in assay [4] is 15.9 µM (active).
`CN[C@@H]1C[C@@H](c2ccc(Cl)c(Cl)c2)c2ccccc21`: the compound was classed as inactive in assay [1], in assay [2], in assay [3], in assay [4], in assay [6] and in assay [7]. The outcome in assay [8] was inactive. Further, the AC50 in assay [5] was 33.9 µM (active).
On to `CC(O)CN1CCN(CC(=O)[O-])CCN(CC(=O)[O-])CCN(CC(=O)[O-])CC1.[Gd+3]` (stereo not given), for which the compound was classed as inactive in assay [1], in assay [2], in assay [3], in assay [4], in assay [5] and in assay [6]. Further, the compound was classed as inactive in assay [7] and in assay [8].
For the compound `NCC(O)c1cccc(O)c1` (stereo not given), the result in assay [1], in assay [2], in assay [3], in assay [4], in assay [5] and in assay [6] was inactive. Further, the outcome in assay [7] and in assay [8] was inactive.
Take `ClC(Br)Br`: the compound was classed as inactive in assay [1], in assay [2], in assay [3], in assay [4], in assay [5] and in assay [6]. In addition, the call in assay [7] and in assay [8] was inactive.
